# In PubChem BioAssay AID1508600 (Functional Genomics Laboratory (NCATS/FGL), 2020):
# The campaign covered roughly 53,000 sequences. About 3,700 (7%) were called active.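 The calls were made as follows: active = gene knockdowns whose robust z-score for IL-1 alpha signal is at least 2 or at most -2, so actives lie on both sides; inactive = the rest.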 The sample as a whole holds a higher share of actives than the screen did.
# Assay: Components of the Cytosolic LPS Sensing Pathway: Gene Identification via Genome-wide siRNA Screen;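 also: robust z of the log signal after scaling to non-targeting control siRNA wells of the plate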
# Settings: RAW264.7 macrophages, IL-1a HTRF, actives lie on both sides, screened at 100 nM (by protocol), cells primed 5 h with Pam3CSK4 first
# Outline: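 Supernatant IL-1a by HTRF from RAW264.7 cells primed with Pam3CSK4 (5 hours) and transfected with LipidA (24 hour) after 48h siRNA knockdown at 100 nM; cell viability checked with CellTiter-Glo.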
row,Sequence,z-score
1,GCUACCUAUGCCAAUAUCATT against Efemp1,-0.787 (inactive)
2,CGUGAAAUAGAUGAUACCUTT against Cdc5l,0.625 (inactive)
3,GCCCAUCACAAAUAAACAATT against B230340J04Rik,-1.17 (inactive)
4,GCACAAGAAAUCGAAUAUGTT against Acr,-0.00119 (inactive)
5,GCGCAAAGAUGGCUAUUGCTT against Adamts3,1.42 (inactive)
6,GGCCUCUCAAAAUCUUCCUTT against Galnt11,-1.46 (inactive)
7,GGAGAACAGUUUCAAGAUGTT against Rnf152,-0.487 (inactive)
8,CCUUCUAGAUGUCUUAAGATT against Zfp41,-0.244 (inactive)
9,GGAAUGUAUCCAGGACUUCTT against Brd4,-2.46 (active)
10,GGUGUUCAACUCCACUAUGTT against Nhlrc1,0.511 (inactive)
11,GGUUAUCUUGAAUAAAGCUTT against Zfp346,-0.303 (inactive)
12,CGGACAAAGGACGAGUGUUTT against Fn3krp,3.02 (active)
13,CGCAAAGUGGACAAACGUATT against Kcne3,0.0218 (inactive)
14,CCAAGAUUCAUAAGAAGGCTT against Tas2r131,0.646 (inactive)
15,GGCUGUACCAAUCUGACACTT against Pvalb,0.318 (inactive)
16,GGACCUGAAUUCCACUCCUTT against Socs1,-0.147 (inactive)
17,GCACAAAUUUGGUAGUGUUTT against Nup50,-1.53 (inactive)
18,GGCAGACAAUCAAUGAAAUTT against Padi4,-0.451 (inactive)
19,GGUCUGUCUCGUCUACAAUTT against Gstm1,2.98 (active)
20,GCCAACUAGAAAACAACUGTT against Pdzd11,1.6 (inactive)
21,GGAGAUCUUAGCAAAGUAUTT against Degs1,2.41 (active)
22,GGACAAUGAAGAUUUGGAATT against Ush2a,-0.669 (inactive)

row,Sequence,z-score
1,CCAUUUUAACCAAUGGUGUTT against Olfr572,-1.06 (inactive)
2,GCCAAGCCAUCUCAUUAAATT against Wdr18,-0.724 (inactive)
3,GGUGGUAUUGUUGGCUUUATT against Olfr1297,0.293 (inactive)
4,CCAUACACAUGUAAUUCUCTT against Zmat3,-0.159 (inactive)
5,GCCAGUUGGUUACUAUGGATT against Tax1bp3,-0.412 (inactive)
6,CCGACUAAUGCUAAAUCCATT against Pcgf1,0.897 (inactive)
7,GCACAUUUAUCCCGGUGUATT against Pnpla2,-2.01 (active)
8,GGAAAAAUGACUGAUCUCUTT against Unc5c,-0.0354 (inactive)
9,CGGCACACUAAGAAACGGATT against Odf3l1,0.152 (inactive)
10,GGAGCAGUAUAUCCUACAUTT against Olfr510,2.82 (active)
11,GCCUUCCUGAAUUUAAAGATT against Myo5b,1.33 (inactive)
12,CCGACAAACGCAAGGUGAUTT against Rtl8c,-0.382 (inactive)
13,GGAAUCAUGCUGAAAGAGATT against Apom,-0.123 (inactive)
14,GGAGGCUUUUCAGACCAAGTT against 3830406C13Rik,0.334 (inactive)
15,GGCAGAAAAUUGUUCUUAUTT against Cpt1a,-1.49 (inactive)
16,GCCUGAUAUCAACAUAGGATT against Pth2r,0.802 (inactive)
17,GGAUGAAGAUGGAGACAUGTT against Lmx1b,-2.58 (active)
18,AUGCAAGAGGAACGUAUCATT against Olfr1181,-0.572 (inactive)
19,GCCUUUAACAGCUCUUAAUTT against Gm4894,0.999 (inactive)
20,CCACAGUACGCUGAAAUCCTT against Morf4l1,-2.27 (active)
21,CCUUGUGAUGUUUAAAGACTT against Abcg1,0.293 (inactive)
22,GGAAUUAAGAAGACAAUUCTT against Emc2,-1.22 (inactive)

row,Sequence,z-score
1,GGAGGUGGUGCUUAAAGGUTT against Rnf122,0.41 (inactive)
2,GGUUUGCAAUAAUUUUCCCTT against Cyp2c66,-0.0991 (inactive)
3,GGACCGCCUUCAACAACAATT against Tpgs1,2.68 (active)
4,GGAGCUACUGUACCUUGCUTT against Ncapg2,-1.29 (inactive)
5,GGGCAAUCUGCUAUUCUCUTT against Pheta2,0.18 (inactive)
6,GGAGUAGAAGAAGAGGAGUTT against Mrpl50,0.946 (inactive)
7,GGAAGAAAUGAUGAAUGACTT against Chmp2a,2.36 (active)
8,CCUGUUGAGUACUGUGCUGTT against Olfr987,-0.437 (inactive)
9,GCUCUACCUCAGAUAAAGGTT against Banf2,-2.45 (active)
10,GCAACUUUUAAUUGGUCUATT against Agrn,-0.537 (inactive)
11,CCGGGAAAGAACUCCUAAGTT against Wnt8b,0.0331 (inactive)
12,GUGGUCUUUAUCGGCAUGATT against Slc35c1,0.287 (inactive)
13,GGACAGCUCUCAGAAUUCUTT against Ctse,-1.13 (inactive)
14,GGGAAACUCGAGAUGUGCATT against Ankmy2,0.944 (inactive)
15,GGCUGUUCAAAGUGACCCUTT against Hbp1,-3.11 (active)
16,GGUGUUUAAUUGCUCACUATT against Gramd4,1.13 (inactive)
17,CCAUUAUGGGAGGAAGAUUTT against Clvs2,0.969 (inactive)
18,GCUGCAUAGAAUGACACGATT against Pip5kl1,0.851 (inactive)
19,GGCCCAAACCUUAAAGUCCTT against Smyd4,-0.194 (inactive)
20,CCCUGUAAGGUUGAUUGUGTT against Oog3,0.535 (inactive)
21,GCGUGAGGAUGUAGACUACTT against Mmp12,0.699 (inactive)
22,GCGGCUACUCAUAUAAGUCTT against Trappc8,-0.5 (inactive)

row,Sequence,z-score
1,CCCUGACCUUGUGGUAGAATT against Aspdh,-0.165 (inactive)
2,CCCUCAAAGACCUGUACAUTT against Gm266,2.78 (active)
3,GGACCAGUUAUCCUCACUGTT against Eapp,-0.514 (inactive)
4,GGACCUGCCCAAAUCUGAUTT against Fbxo40,0.307 (inactive)
5,GGUUGGUGAUGGCACAAACTT against Cct8,-0.469 (inactive)
6,GGGUUUGGUCUCAUAUAAATT against Samd7,-0.618 (inactive)
7,GGCCAUUGAGCUCAACCCUTT against Sgta,-1.88 (inactive)
8,GGCAUUUACUUACUGUUCATT against Slc39a10,-0.331 (inactive)
9,CCUACUACACCACUUGGGUTT against Dpm2,0.365 (inactive)
10,AUGUAUUGAGUCAGGCAUCTT against Olfr243,2.32 (active)
11,GCUAUUUUCGUCACUUUCUTT against Tssk1,0.494 (inactive)
12,GCUUGAUUAGGUAGGAAUATT against Stk32a,-0.388 (inactive)
13,GGUUCCUCAUUUGUAGAUGTT against D830050J10Rik,-1.19 (inactive)
14,CCAGGAACAGCUAUCGGAUTT against Homer2,-0.271 (inactive)
15,GGCGGUUAGACAUUAUGGATT against Plac9a,1.25 (inactive)
16,GGCACGAUUUGCUUAUUUUTT against Usf2,0.0682 (inactive)
17,GGUGGACUACUCACGAUUCTT against Kcnj4,0.867 (inactive)
18,CCUGCACUACUGGAUUGGATT against Vill,0.265 (inactive)
19,GGUAAAAACCCAGAGAUGATT against Rem2,0.616 (inactive)
20,GGUAAACAUUGCUACUUUGTT against Mpdz,0.935 (inactive)
21,GGUACUAAAUAAAAGACCGTT against Dsc2,1.15 (inactive)
22,GGCAUGUUUCUUGACUUAATT against Coil,0.122 (inactive)

row,Sequence,z-score
1,CCAGUAUCUAAUUGGAAUATT against Paqr8,2.07 (active)
2,GAUGUGUUAACUACACCGATT against Pyy,0.983 (inactive)
3,CCUUAUUUGUCCAUAAAAGTT against Pkdrej,2.43 (active)
4,GGCUGGUGUAAAAGACACGTT against Nat14,0.142 (inactive)
5,GGAAAUGGCCUCCAUGAGATT against Krt14,0.734 (inactive)
6,GGGAUUCGAAGGACAAUAGTT against Vmn1r211,-2.07 (active)
7,GGAACUGUUUGACAGUGAGTT against Pex19,-0.811 (inactive)
8,GGAGCUAUGUUCAGUUCUUTT against Qsox1,0.438 (inactive)
9,GGCCAUAAACAACCAUUUATT against Ppp1r1b,0.747 (inactive)
10,GGUUUUGUUAAAGAAGACGTT against 4833439L19Rik,-2.25 (active)
11,GGCGAUAUUCUUAAUUAUCTT against Mfsd6,0.735 (inactive)
12,CCAAGAGAUGCUAGCUAAUTT against Platr28,-0.495 (inactive)
13,CGAGCCCAUGUCAGAUCAGTT against Minar1,-2.33 (active)
14,GCAAAACUGUGUCAGUAUCTT against Slco5a1,0.901 (inactive)
15,GGAUCGAAUCUUUACCUAUTT against Col9a1,0.932 (inactive)
16,GGACAAGUCAAUUUGUUGGTT against Zfp36l1,0.277 (inactive)
17,CGUAAGUGGACGACGGUUCTT against Kcnd3,0.106 (inactive)
18,GGAUAUCAUCGUGUUUAUUTT against Vps45,0.612 (inactive)
19,CCUUGAUACCUUUCCAUGUTT against 9130008F23Rik,-0.68 (inactive)
20,GGAUCAACGAGGUAAAGUCTT against Itga8,0.101 (inactive)
